# Data: PubChem BioAssay AID686979 (National Center for Advancing Translational Sciences (NCATS), 2013)
# About 50,000 (12%) of roughly 420,000 compounds were called active. About 26% were inconclusive and are not listed. The call rests on the fitted dose curve; in most records, active means well fitted inhibition curve with a large enough effect; inconclusive means small, poorly fitted or top-dose-only effect; inactive means flat fitted curve, though single readings scatter. Shown is part of a subset that was picked to be rich in actives. Where a call stands in place of a potency, no number is given.
# Experiment: qHTS for Inhibitors of human tyrosyl-DNA phosphodiesterase 1 (TDP1): qHTS in cells in presence of CPT; further: nearly all actives have a fitted effect of over 55% in size
# Conditions: chicken DT40 Tdp1-/-;hTDP1 cells + 20 nM CPT, ATP luminescence, 48 h; series mostly up to 46.2 µM
# Summary of the method: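 Cell growth measured by CellTiter-Glo luminescence after a minimum 48 h, 37 C compound exposure with 20 nM CPT in Tdp1-knockout DT40 cells stably expressing hTDP1, seeded 400/well; qHTS titration format.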
# Potency means the concentration at half of the fitted maximal effect.
row,SMILES,Potency
1,CO[C@@H]1CN(C)C(=O)c2cc(NC(=O)C3CC3)ccc2OC[C@H](C)N(C(=O)CN2CCOCC2)C[C@@H]1C,inactive
2,C=CC[C@H](CC(=O)OC(C)(C)C)C(=O)OC[C@H]1CCCN1C(=O)[C@H](CC=C)CC(=O)N(CCO)Cc1ccccc1,16.4 µM (active)
3,COc1cccc(C(=O)Nc2ccc(NC(=O)c3ccco3)cn2)c1,inactive
4,CCCOc1ccc(/C=N/NC(=O)C2CC2)c(OCCC)c1,inactive
5,CCOC(=O)c1c(S(=O)(=O)N2CCCC(C(=O)NCc3cccc(C)c3)C2)c(C)n(C)c1C (stereo unspecified),inactive
6,Cc1ccc(Cl)c(NC(=O)CN(C)CC(=O)Nc2ccc(F)c(F)c2F)c1Cl,inactive
7,COc1ccc(C(CC(=O)c2ccccc2)S(=O)(=O)c2ccccc2)cc1 (stereo unspecified),23.1 µM (active)
8,O=C(COC(=O)c1cccc(Cl)c1Cl)NC1CCCCCC1,inactive
9,Cc1nc2ccc(C(=O)N3CCN(c4ccccc4)CC3)cc2s1,inactive
10,O=C(c1cccc([N+](=O)[O-])c1)N1CCN(Cc2ccccc2)CC1,inactive
11,O=C(Cn1c(=O)n(Cc2ccccc2)c(=O)c2sc3ccccc3c21)Nc1ccccc1F,inactive
12,CC1CCCCN1CCCNC(=O)Cn1ncc2c([nH]c3ccccc32)c1=O (stereo unspecified),inactive
13,CCOc1cc(/C=N/NC(=O)c2ccncc2)cc(Br)c1O,inactive
14,O=C(O)CC(SCC(=O)Nc1ccc(Br)cc1)C(=O)O (stereo unspecified),inactive
15,COc1ccc(NC(=S)N2CCC(NC(=O)c3cccc(F)c3)CC2)cc1,inactive
16,CC1(C(=O)NS(=O)(=O)c2ccccc2)CCN1C(=O)Cc1ccc(-c2ccccc2)cc1 (stereo unspecified),inactive
17,O=C(Nc1nonc1-c1ccc(Cl)cc1)c1ccco1,inactive
18,CC(C)(C)N1CC(c2nc3ccccc3n2Cc2ccc(F)cc2)CC1=O (stereo unspecified),inactive
19,CCN(C[C@H]1N[C@@](CC)(C(=O)OC)[C@H]2C(=O)N(Cc3ccccc3)C(=O)[C@@H]12)S(=O)(=O)c1ccccc1,inactive
20,Cc1c(NC(=O)CSCc2ccccc2)cccc1C(=O)O,inactive
21,CN(CCO)C(=O)c1nc[nH]c1C(=O)N(C)Cc1ccccc1,inactive
22,O=C(Nc1ccc(Cl)cn1)c1ccccc1-c1ccccc1,inactive
23,O=C(Cc1ccsc1)N1CCN(S(=O)(=O)c2cc(C(F)(F)F)cc(C(F)(F)F)c2)CC1,inactive
24,Cc1ccc(CSCC(=O)N(C)CC(=O)Nc2ccc(C)cc2)cc1,inactive
25,C[N+]1(CC(=O)c2cccs2)CCOCC1,inactive
26,CC1CN(C2CCCCC2)c2nc3c(c(=O)n(C)c(=O)n3C)n2C1 (stereo unspecified),inactive

row,SMILES,Potency
1,CC(=O)c1ccc(N2CCN(S(=O)(=O)c3ccc4c(c3)CC(=O)N4C)CC2)cc1,inactive
2,CC(C)c1cc(NCc2ccccn2)n2c(nc3ccccc32)c1C#N,5.8 µM (active)
3,Cc1nc2cc(NC(=O)NCc3ccccc3)ccc2o1,inactive
4,CCOc1cccc2cc(-c3cn4c(n3)sc3cc(C)ccc34)c(=O)oc12,inactive
5,Cc1cccc(NC(=O)Cn2c(=O)n(CCC(C)C)c(=O)c3cccnc32)c1,inactive
6,CC(C)CC1(C)NC(=O)N(CC(=O)Nc2ccc3c(c2)OCCO3)C1=O (stereo unspecified),inactive
7,COc1ccc(-c2nc(S(=O)(=O)c3ccccc3)c(N3CCCCC3)o2)cc1,23.1 µM (active)
8,CSc1ccc(CN(C)CC(=O)NCc2ccc(F)cc2)cc1,inactive
9,Cc1ccc(CC(=O)N(C)CC(=O)N(CC(C)C)c2c(N)n(CC(C)C)c(=O)[nH]c2=O)cc1C,inactive
10,O=C(c1ccccc1)c1ccc2nc(N3CCCCC3)c3nncn3c2c1,23.1 µM (active)
11,O=C(COC(=O)c1ccc(Br)o1)NC12CC3CC(CC(C3)C1)C2,inactive
12,CC(Oc1cccc(Cl)c1)C(=O)NC1CC(C)(C)NC(C)(C)C1 (stereo unspecified),inactive
13,Cc1ccc(C(=O)N/C(=C\c2cn(S(=O)(=O)N(C)C)c3ccccc23)C(=O)N2CCCC2)cc1,inactive
14,CCOc1ccc(NS(=O)(=O)c2ccc(C(=O)NCC(c3ccccc3OC)N3CCCC3)cc2)cc1 (stereo unspecified),29.1 µM (active)
15,Cc1occc(=O)c1OCc1c(Cl)cccc1Cl,inactive
16,COc1ccc(CNS(=O)(=O)c2cc(-c3cc(C)no3)ccc2C(C)C)cc1,0.92 µM (active)
17,CC(Oc1ccc2ccccc2c1)C(=O)NNC(=S)NC(=O)c1ccco1 (stereo unspecified),23.1 µM (active)
18,COc1ccc(S(=O)(=O)NC(=O)C2(C)CCN2C(=O)c2ccccc2CCc2ccccc2)cc1 (stereo unspecified),inactive
19,COC(=O)Cc1[nH]n(-c2nc3ccccc3s2)c(=O)c1C(C)=Nc1ccc(OC)cc1,5.17 µM (active)
20,CC(NC(=O)CNC(=O)Cc1cccc2ccccc12)c1ccc(S(N)(=O)=O)cc1 (stereo unspecified),inactive
21,COc1ccc(CNS(=O)(=O)c2ccc(-c3cnc(C4CC4)o3)cc2)cc1,14.6 µM (active)
22,Cc1cc(NC(=O)c2ccc(-c3ccc(Cl)cc3)o2)cc(-c2nc3ncccc3o2)c1O,inactive
23,COc1ccccc1CC(NC(C)=O)C(=O)NC1CCN(C(=O)Nc2ccccc2Cl)CC1 (stereo unspecified),inactive
24,O=C(CNC(=O)c1ccc2ccccc2c1)Nc1ncccc1O,inactive
25,CCOC(=O)C1CCN(C(=O)c2cccc(S(=O)(=O)N(CC)c3ccccc3)c2)CC1,14.6 µM (active)
26,Cc1cccc(N2O[C@H]3C=CC2CCCC3)n1,inactive

row,SMILES,Potency
1,CCCS(=O)(=O)NC(=O)C1(C)CCCN(C(=O)c2cc(C)on2)C1 (stereo unspecified),inactive
2,Cc1c(Cl)cccc1NC(=O)CCS(=O)(=O)c1ccc2c(c1)oc(=O)n2C,inactive
3,Cc1ccc(CCN2CC(C(=O)NCCc3ccccc3)CC2=O)cc1 (stereo unspecified),inactive
4,Cc1ccc(CSCC2Nc3ccc(C(=O)N4CCN(c5ccc(F)cc5)CC4)cc3NC2=O)cc1 (stereo unspecified),16.4 µM (active)
5,CN(C1CCS(=O)(=O)C1)S(=O)(=O)c1ccc2ccccc2c1 (stereo unspecified),inactive
6,COCC(C)NS(=O)(=O)c1ccc(N2CCCCS2(=O)=O)cc1 (stereo unspecified),inactive
7,O=C(CCSCc1ccccc1F)N1CCN(c2ccc(Cl)cc2)CC1,23.1 µM (active)
8,CCOc1ccc(NC(=O)CN(Cc2ccccc2)S(=O)(=O)c2ccc(Cl)cc2)cc1,inactive
9,CC(=O)N1c2ccc(S(=O)(=O)N(C)CC(=O)N(C)Cc3ccccc3)cc2CC1C (stereo unspecified),inactive
10,COC(=O)C1=C(C)NC(=S)NC1c1ccc(OCC(=O)N2CC(C)OC(C)C2)c(OC)c1 (stereo unspecified),inactive
11,Cc1onc(-c2c(F)cccc2Cl)c1C(=O)N(C)CC(=O)Nc1cccc(F)c1,inactive
12,O=C(CCc1nnc(Cc2ccc3c(c2)OCO3)o1)NCCc1ccccc1Cl,11.6 µM (active)
13,COCCn1c(CN2CCC(Cc3ccccc3)CC2)nc2c1c(=O)n(C)c(=O)n2C,8.2 µM (active)
14,CCCCCn1c(SCCC(C)C)nc2c1c(=O)[nH]c(=O)n2C,inactive
15,O=[N+]([O-])c1ccccc1NCc1ccccc1Cl,inactive
16,Cc1ccc(Cn2c(=O)n(-c3ccc(C)cc3)c(=O)c3c2c2cc(C)ccc2n3C)cc1,inactive
17,CC(C)CCNC(=O)CC1C(=O)N(Cc2ccccc2)C(C)c2nc3ccccc3n21 (stereo unspecified),inactive
18,COc1ccc(C(=O)O)cc1S(=O)(=O)NC1CCN(Cc2ccccc2)CC1,inactive
19,COc1ccccc1OCCNC(=O)c1cc([N+](=O)[O-])cc([N+](=O)[O-])c1,inactive
20,COc1ccccc1CNC(=O)C1Cc2ccccc2C(=O)O1 (stereo unspecified),inactive
21,CC(C)(C)C1CCC(NC(=O)c2cnn3c2NC(=C2CC2)C=C3C(F)F)CC1 (stereo unspecified),10 µM (active)
22,O=C(C[n+]1cc(-c2ccc(Cl)c(Cl)c2)n2c1CCC2)c1cccs1,10.3 µM (active)
23,CCn1c(C(O)c2cc(OC)ccc2OC)nc2ccccc21 (stereo unspecified),inactive
24,CCOc1ccc(N2C(=O)CSC2=NC#N)cc1,inactive
25,Cc1cc(C)c(C#N)c(SCC(=O)NN2CC(=O)N(c3ccccc3F)CC2=O)n1,inactive
26,CCN(CC)S(=O)(=O)c1ccc(N2CC(C(=O)NCc3cccnc3)CC2=O)cc1 (stereo unspecified),inactive

row,SMILES,Potency
1,CCOC(=O)N1CCN(C(=O)C(C)NC(=O)c2ccco2)CC1 (stereo unspecified),inactive
2,Fc1ccccc1/C=N/n1c(-c2cccnc2)n[nH]c1=S,inactive
3,CCc1cc2c(SCC(=O)Nc3ncc(Cl)c(C)c3Cl)ncnc2s1,inactive
4,COCCC(=O)N1CCC(Oc2ccc(C(=O)NCc3ccon3)cc2)CC1,inactive
5,Cc1c(CCC(=O)N[C@@H](CC(C)C)C(=O)O)c(=O)oc2c(C)c3oc4c(c3cc12)CCCC4,inactive
6,O=C(CSc1nnnn1C1CCCC1)N1CCCCC1,inactive
7,O=C(OCC(=O)N1CCCCCC1)c1cccc(Cl)c1Cl,inactive
8,NS(=O)(=O)c1ccc(NC(=S)NNC(=O)c2cccs2)cc1,inactive
9,COC(=O)c1ccc(CSc2nncn2N)cc1,inactive
10,Cc1c(C)n2c(SCC(=O)N3CCCC3)nnc2[nH]c1=O,inactive
11,Cc1ccnc(-n2sc3ccccc3c2=O)n1,7.31 µM (active)
12,Cc1noc(C)c1CSCC(=O)Nc1nc2ccc(Oc3ccccc3)cc2s1,inactive
13,CCOc1ccc(Cn2nnc(C(=O)NCc3ccccc3)c2N)cc1,inactive
14,Nc1ccc(-c2nnc(-c3ccccc3)o2)cc1,inactive
15,O=C(NCCNc1ccccc1[N+](=O)[O-])c1ccccc1F,inactive
16,COc1cc(/C=N/Nc2nn3cnnc3c3ccccc23)cc(OC)c1OC,10.3 µM (active)
17,COc1cc(/C=N/NC(=S)Nc2cccnc2)cc(OC)c1O,inactive
18,CCCS(=O)(=O)Nc1ccc(-c2cn3c(n2)SCC3)cc1,inactive
19,CCC(C)NC(=O)c1ccc(N2CCC3(CC2)OCCO3)c([N+](=O)[O-])c1 (stereo unspecified),inactive
20,Cc1c(NC(=O)CCCOc2ccccc2)cccc1[N+](=O)[O-],inactive
21,FC(F)(F)c1ccc2c3n(nc2c1)CCN=C3c1ccc(Cl)cc1,inactive
22,CC(C)Oc1c(Br)cc(Br)cc1/C=N/NC(N)=S,16.4 µM (active)
23,Nc1nc2c(ncn2[C@@H]2O[C@H](CNS(=O)(=O)N3CCc4ccccc4C3)[C@@H](O)[C@H]2O)c(=O)[nH]1,inactive
